Source: PubChem BioAssay (NCI)
This is part of a sample that, as a whole, favours compounds with a hit. Of some 83,000 tested, about 20% had one in any assay.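 Cells were grown in 96-well plates and exposed to the test compound at a single concentration for 48 hours; results are reported as percent growth, with values below 10 considered active.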 Active and inactive are the calls of the source.

What was measured:
Assay in all cases: NCI-60 one-dose screen, 48 h (100 = growth as untreated, 0 = no growth, -100 = all killed)
Conditions in all cases: 10 µM unless noted
DU-145 prostate = system: DU-145 prostate
K-562 leukemia = system: K-562 leukemia
MALME-3M melanoma = system: MALME-3M melanoma
MDA-MB-231 breast = system: MDA-MB-231 breast
RXF 393 renal = system: RXF 393 renal
SF-268 CNS = system: SF-268 CNS
SF-295 CNS = system: SF-295 CNS
SF-539 CNS = system: SF-539 CNS
UACC-257 melanoma = system: UACC-257 melanoma
M14 melanoma = system: M14 melanoma
HCT-15 colon = system: HCT-15 colon
HT29 colon = system: HT29 colon
SNB-75 CNS = system: SNB-75 CNS
SNB-19 CNS = system: SNB-19 CNS
U251 CNS = system: U251 CNS
PC-3 prostate = system: PC-3 prostate
SK-MEL-5 melanoma = system: SK-MEL-5 melanoma
UACC-62 melanoma = system: UACC-62 melanoma
SK-MEL-28 melanoma = system: SK-MEL-28 melanoma
LOX IMVI melanoma = system: LOX IMVI melanoma

Measured: growth

CCN(CC)c1ccc(/C=N\NC(=O)c2cccc(Nc3ccnc(C(F)(F)F)c3)c2)c(O)c1
inactive: DU-145 prostate 23.1% | K-562 leukemia 92.3% | MALME-3M melanoma 24.4% | MDA-MB-231 breast 13.6% | SF-268 CNS 10.3% | SF-295 CNS 16.8% | UACC-257 melanoma 27.3% | M14 melanoma 21.2% | HCT-15 colon 28.7% | HT29 colon 11.7% | SNB-75 CNS 34.7% | SNB-19 CNS 15.9% | U251 CNS 13.1% | PC-3 prostate 18.9% | SK-MEL-28 melanoma 64.8%
active: RXF 393 renal -1.92% | SF-539 CNS -38.9% | SK-MEL-5 melanoma -52.2% | UACC-62 melanoma -12.2%

CO[C@H](C(=O)[C@@H](O)[C@@H](C)O)[C@@H]1Cc2cc3cc(O[C@H]4C[C@@H](O[C@H]5C[C@@H](O)[C@H](O)C(C)O5)[C@H](O)C(C)O4)c(C)c(O)c3c(O)c2C(=O)[C@H]1O[C@H]1C[C@@H](O[C@H]2C[C@@H](O[C@H]3C[C@@H](OC)[C@H](O)C(C)O3)[C@@H](O)C(C)O2)C(O)(O)C(C)O1 (some centres not stated)
inactive: DU-145 prostate 19.5% | K-562 leukemia 12.1% | SF-268 CNS 26.3% | SF-295 CNS 12.4% | M14 melanoma 11.1% | HCT-15 colon 34.2% | SNB-19 CNS 11.8% | PC-3 prostate 19.4%
active: MALME-3M melanoma -36.8% | MDA-MB-231 breast 5.02% | RXF 393 renal -57.9% | SF-539 CNS -0.417% | UACC-257 melanoma -20.5% | HT29 colon -0.578% | SNB-75 CNS -41.6% | U251 CNS 9.8% | SK-MEL-5 melanoma -51.5% | LOX IMVI melanoma 3.54% | SK-MEL-28 melanoma -15.5%

Clc1nccc2c(-c3csc(-c4c[nH]c5ccccc45)n3)c[nH]c12
inactive: DU-145 prostate 31.6% | K-562 leukemia 10.3% | MALME-3M melanoma 79.8% | MDA-MB-231 breast 24.8% | RXF 393 renal 12.4% | SF-268 CNS 73.4% | SF-295 CNS 26.7% | SF-539 CNS 41.9% | HT29 colon 23.6% | SNB-75 CNS 41.4% | SNB-19 CNS 71.8% | U251 CNS 20.9% | PC-3 prostate 40.1% | SK-MEL-5 melanoma 55.8% | UACC-62 melanoma 43.9% | SK-MEL-28 melanoma 23.9%
active: UACC-257 melanoma -29.2% | M14 melanoma -26.6% | HCT-15 colon -39.6%

CCCCCCCCn1ccc2cc(NC(=O)Cn3cc(CN4CCCCCC4)nn3)ccc21
active: K-562 leukemia -62.2% | MALME-3M melanoma -88.6% | MDA-MB-231 breast -26% | SF-295 CNS -71.3% | SF-539 CNS -73.9% | UACC-257 melanoma -49.2% | M14 melanoma -68.3% | HCT-15 colon -65.9% | HT29 colon -48.3% | U251 CNS -43.6% | SK-MEL-5 melanoma 0.757% | LOX IMVI melanoma -90.8% | SK-MEL-28 melanoma -86.1%
inactive: DU-145 prostate 30.7% | RXF 393 renal 29.2% | SF-268 CNS 15.5% | SNB-75 CNS 87.5% | SNB-19 CNS 14.4% | PC-3 prostate 40%

N=C(N)c1ccc(-c2ccc(-c3ccc(Cl)cc3)o2)o1
active: DU-145 prostate -80.4% | K-562 leukemia -60% | MDA-MB-231 breast -60.2% | HCT-15 colon -78.1% | HT29 colon -58.3% | SNB-19 CNS -68.3% | U251 CNS -95.5% | UACC-62 melanoma -67.4%
inactive: MALME-3M melanoma 90.6% | RXF 393 renal 40.4% | SF-268 CNS 17.9% | SF-295 CNS 27.4% | SF-539 CNS 74.1% | UACC-257 melanoma 53.4% | M14 melanoma 19.7% | SNB-75 CNS 69.8% | PC-3 prostate 43.9% | SK-MEL-5 melanoma 76% | SK-MEL-28 melanoma 96.9%

Nc1nc(C(=O)N/N=C/c2ccc(N3CCOCC3)cc2)nn1-c1ccc(S(N)(=O)=O)cc1
inactive: DU-145 prostate 105% | K-562 leukemia 94% | MALME-3M melanoma 107% | MDA-MB-231 breast 115% | RXF 393 renal 108% | SF-268 CNS 99% | SF-295 CNS 104% | SF-539 CNS 105% | UACC-257 melanoma 107% | M14 melanoma 103% | HCT-15 colon 108% | HT29 colon 106% | SNB-75 CNS 83% | SNB-19 CNS 102% | U251 CNS 98.3% | PC-3 prostate 101% | SK-MEL-5 melanoma 102% | LOX IMVI melanoma 97.4% | SK-MEL-28 melanoma 117%

O=C1NC(=C(Cl)Cl)/C(=N/S(=O)(=O)N2CCCCC2)N1
inactive: DU-145 prostate 101% | SF-268 CNS 28.3% | SF-295 CNS 110% | SF-539 CNS 11.8% | UACC-257 melanoma 39.3% | M14 melanoma 37.9% | SNB-75 CNS 93.5% | SNB-19 CNS 60.9% | PC-3 prostate 28.5% | SK-MEL-5 melanoma 82%
active: K-562 leukemia -51.6% | MALME-3M melanoma -73.6% | MDA-MB-231 breast -6.69% | RXF 393 renal -39.8% | HCT-15 colon -79% | HT29 colon -75.8% | U251 CNS -45.1% | LOX IMVI melanoma -56.6% | SK-MEL-28 melanoma -32.7%

Cc1ccc(C)n1/C=C/n1c(C)ccc1C
inactive: DU-145 prostate 113% | K-562 leukemia 117% | MALME-3M melanoma 117% | MDA-MB-231 breast 99.2% | RXF 393 renal 102% | SF-268 CNS 143% | SF-295 CNS 76.9% | SF-539 CNS 100% | UACC-257 melanoma 119% | M14 melanoma 110% | HCT-15 colon 106% | HT29 colon 102% | SNB-75 CNS 80.7% | SNB-19 CNS 98.4% | U251 CNS 109% | PC-3 prostate 62.8% | SK-MEL-5 melanoma 98.7% | LOX IMVI melanoma 105% | SK-MEL-28 melanoma 125%
